High-throughput results as filed in PubChem BioAssay.
KAT2A inh – GCN5L2 (KAT2A) acetyltransferase inhibition | 390,000 compounds, 0.21% hits | Potency, µM (highest dose often 58.9 µM), actives largely listed as inhibitors | GCN5L2 HAT assay, ThioGlo1 CoA-SH fluorescence | AID 504327
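ThioGlo1-coupled HAT assay: 20nM GCN5L2, 70uM acetyl-CoA, 75uM H3(1-25) peptide, pH 7.5. Fluorescence read at 340/540nm at start and after 20 min at room temperature.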
TDP1 cell noCPT – qHTS for Inhibitors of human tyrosyl-DNA phosphodiesterase 1 (TDP1): qHTS in cells in absence of CPT | DT40 Tdp1-/- hTDP1 cells, no CPT, ATP luminescence, 48 h | Potency, µM (titrated, usually from 46.2 µM), hits mostly inhibitors | 420,000 compounds, 15% hits; note: nearly all actives have a fitted effect of over 55% in size
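Chicken DT40 Tdp1-/- cells stably complemented with human TDP1 were seeded at 400 cells/well with DMSO in place of 20 nM camptothecin. After compound pinning, cells grew at least 48 hr at 37 °C; viability read by CellTiter-Glo luminescence.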
TDP1 inh – blocks human tyrosyl-DNA phosphodiesterase 1 | Q9NUW8 | recombinant TDP1, AlphaScreen DNA substrate cleavage | Potency, µM (series often up to 130 µM), usual class: inhibitors | 350,000 compounds, 0.28% hits | AID 485290; note: nearly all actives have a fitted effect of over 40% in size
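AlphaScreen read-out: signal falls as enzyme removes the 3' tyrosine-FITC from a 5'-biotinylated DNA oligo (15 nM, 5 min, RT). Enzyme was E. coli-made recombinant Tdp1 at 1 nM, exposed to compound for 15 min beforehand; beads 10 ug/ml, 10 min.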
VDR inh – blocks the human vitamin D receptor | P11473 | VDR-SRC2-3 peptide fluorescence polarization, 2 h | Potency, µM, most hits filed as inhibitors | 400,000 compounds, 0.93% hits
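Fluorescence polarization assay of small-molecule disruption of VDR binding to coregulator peptide SRC2-3. Compounds and controls pin-transferred, then read after 2 h incubation at ambient room temperature.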
PLK1 PBD block – inhibitors of human PLK1 polo-box domain binding. P53350. Potency, µM, actives largely listed as inhibitors. Plk1 PBD binding of FITC phosphopeptide, fluorescence polarization. 360,000 compounds, 2.8% hits. AID 720504; note: series mostly up to about 57 µM; nearly all actives have a fitted effect of over 65% in size
Target sequence (P53350 whole entry, looked up, the tested form may be a part): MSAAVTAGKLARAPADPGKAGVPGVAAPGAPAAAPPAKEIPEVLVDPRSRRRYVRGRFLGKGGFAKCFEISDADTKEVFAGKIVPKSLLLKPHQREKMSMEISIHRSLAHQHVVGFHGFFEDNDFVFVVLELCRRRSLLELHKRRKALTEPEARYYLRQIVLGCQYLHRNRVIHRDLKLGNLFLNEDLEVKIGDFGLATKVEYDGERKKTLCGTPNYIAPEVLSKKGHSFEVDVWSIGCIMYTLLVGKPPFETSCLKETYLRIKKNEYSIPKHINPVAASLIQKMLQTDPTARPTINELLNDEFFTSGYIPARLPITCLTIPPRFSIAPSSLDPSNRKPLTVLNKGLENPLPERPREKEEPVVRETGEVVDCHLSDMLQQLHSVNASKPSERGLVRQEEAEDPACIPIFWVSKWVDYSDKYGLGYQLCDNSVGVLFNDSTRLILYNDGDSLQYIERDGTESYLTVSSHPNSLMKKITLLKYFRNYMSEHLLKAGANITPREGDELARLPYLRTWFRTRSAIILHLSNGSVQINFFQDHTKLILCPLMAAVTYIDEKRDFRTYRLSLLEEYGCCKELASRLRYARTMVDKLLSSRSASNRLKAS
TDP1 cell CPT – DT40-hTDP1 cell growth loss with CPT. Potency, µM (highest dose often 46.2 µM), most hits filed as inhibitors. chicken DT40 Tdp1-/-;hTDP1 cells + 20 nM CPT, ATP luminescence, 48 h. 420,000 compounds, 12% hits; note: nearly all actives have a fitted effect of over 55% in size
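Cell growth measured by CellTiter-Glo luminescence after a minimum 48 h, 37 C compound exposure with 20 nM CPT in Tdp1-knockout DT40 cells stably expressing hTDP1, seeded 400/well; qHTS titration format.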
Numbers stand for hits; n = inactive; u = inconclusive; x = no result given; [ ] = dose if it differs, or a comment. Sampled rows, rich in hits. Any-hit rate of the full collection: about 18%. Calls come from the whole dose curve; as a rule, active = well fitted curve in the direction sought with a large enough effect; inconclusive = small, poorly fitted or top-dose-only effect, or another doubt; inactive = no such curve, though single readings can be large; an effect the other way counts as inactive or inconclusive.

SMILES | KAT2A inh | TDP1 cell noCPT | TDP1 inh | VDR inh | PLK1 PBD block | TDP1 cell CPT
COc1ccc(C2=NS(=O)(=O)N(C)C(C(=O)Nc3ccc(C(C)=O)cc3)=C2)cc1OC | n | 12µM | n | n | n | 18µM
CCOCCOC(=O)c1[nH]c2c(c1C)C(=O)CC(c1ccc(N(C)C)cc1)C2 (centres undefined) | n | u | n | n | n | 23µM
COc1ccccc1Nc1ncc2c(n1)CCN(Cc1ccc(C)s1)C2 | n | n | n | n | x | n
O=C(NCc1ccccc1)c1cc(C2CCCN(C(=O)C3CCCCC3)C2)on1 (centres undefined) | x | u | x | x | n | 23µM
Cc1[nH]c2ccccc2c1C(=O)CN1CCN(C2CCCCC2)CC1 | n | x | n | x | x | x
COc1ccc(CCNCc2ccccc2N2CCCC2)cc1 | n | u | x | n | n | 18µM
Cc1ccc(-n2[nH]c(C)c(C=Nc3ccc(S(=O)(=O)Nc4nccs4)cc3)c2=O)cc1C | n | 18µM | n | n | n | 8.2µM
Clc1ccc(C(c2ccccc2)c2c[nH]c3ccccc23)s1 (centres undefined) | n | x | n | n | x | x
CCCN1CCC(=O)N([C@H](CSc2ccc(Br)cc2)Cc2ccccc2)CC1 | n | u | n | n | n | u
O=C(NCc1ccccc1Cl)C1CCN(S(=O)(=O)Cc2ccccc2)CC1 | n | n | n | n | x | n
CC1=CC(C)(C)NC(=S)N1c1cccc(Cl)c1 | x | u | x | n | n | u
Cc1ccc(S(=O)(=O)N2CCC(c3ccncc3)CC2)c(C)c1 | n | 10.3µM | n | n | x | 20.6µM
CC[C@]12C(=O)N(C)C[C@H]([C@@H]3C(=O)N(C)C(=O)[C@@H]31)N2C(=O)c1ccc(Cl)c(Cl)c1 | x | n | x | n | n | n
CCOC(=O)C1=C(COC(=O)c2ccc(Cl)nc2)NC(=O)NC1C (centres undefined) | x | n | x | n | n | n
COc1ccc(C(=O)N2CCC[C@@]3(CCN(Cc4nccs4)C3)C2)cc1 | n | n | x | n | x | n
Cc1ccc(-c2c[n+](CC(=O)c3cccs3)c3n2CCC3)cc1 | n | 3.3µM | n | n | n | 3.7µM
CC1CN(C(=O)CNC(=O)Cc2cccc3ccccc23)CC(C)O1 (centres undefined) | n | n | n | n | n | n
CS(=O)(=O)c1nc(S(=O)(=O)c2ccc(Cl)cc2)c(N2CCOCC2)s1 | n | u | n | n | n | u
c1cncc(CNc2ncncc2-c2ccc3c(c2)OCO3)c1 | n | 10µM | x | n | x | 6.5µM
Cc1cc(F)ccc1S(=O)(=O)N1CCCOC1CNC(=O)C(=O)NCc1ccncc1 (centres undefined) | n | n | n | n | n | n
CC(C)[C@H]1COC(c2cc(Cl)cc(Cl)c2)=N1 | u | x | n | n | x | x
CN(C(=O)c1ccc(NC(=O)Cc2ccc(NC(=O)C3CCCN(C(=O)CCc4ccccc4)C3)cc2)cc1)C1CC1 (centres undefined) | n | 13µM | n | n | n | u
O=C(COC(=O)CNS(=O)(=O)c1ccc(Br)cc1Cl)NC1CCCC1 | n | n | n[0.505 µM] | n | n | n
Cc1ccc(O)c(N=Nc2nccs2)c1 | n | 0.92µM | n | n | n | 1.2µM
Cc1nc2ccc(NS(=O)(=O)c3c(C)c(C)cc(C)c3C)cc2s1 | x | 21µM | n | n | u | u
SMILES | KAT2A inh | TDP1 cell noCPT | TDP1 inh | VDR inh | PLK1 PBD block | TDP1 cell CPT
Cc1onc(-c2ccccc2)c1C(=O)N1CCN(Cc2ccccc2)CC1 | n | u | n | n | n | n
COc1cc(CNn2nnnc2N)cc(Br)c1OCc1c(Cl)cccc1Cl | n | 21µM | n | n | n | 18µM
NC(=O)c1nc(Nc2ccccc2)sc1NC(=O)c1ccccc1Br | n | 20.6µM | n | n | x | u
Cc1nn(C(=O)c2ccc(Cl)cc2)c(C)c1Sc1ccc(Cl)cc1 | n | u | n[12.3 µM] | n | x | u
CCCCN(C)C(=O)c1ccc2c(c1)NC(=O)C(CC(C)C)N2 (centres undefined) | n | n | n | n | x | n
CCc1c(CN2CCN(c3ccccc3F)CC2)csc1C | n | 21µM | n | n | x | u
